Shown are actives, neighbours in structure and some others; about 4.1% of the full set was active somewhere.
DAX1 inh-1 = inhibitors of human orphan nuclear receptor DAX1 (NR0B1); P51843; HEK293 Gal4-DAX1 luciferase reporter, luminescence; inhibition, % at 6.75 µM; hit rate 0.99% among 340,000; AID 504766;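 active = inhibition above the mean over all tested compounds plus 3 SD, cut at about 4.2% in these data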;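 also: 0% = DAX1-transfected cells with DMSO and 100% = empty-vector control cells with DMSO; inhibition shows as a rise in luminescence from relieved DAX1 repression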
Target sequence (P51843 207-470 limits assumed): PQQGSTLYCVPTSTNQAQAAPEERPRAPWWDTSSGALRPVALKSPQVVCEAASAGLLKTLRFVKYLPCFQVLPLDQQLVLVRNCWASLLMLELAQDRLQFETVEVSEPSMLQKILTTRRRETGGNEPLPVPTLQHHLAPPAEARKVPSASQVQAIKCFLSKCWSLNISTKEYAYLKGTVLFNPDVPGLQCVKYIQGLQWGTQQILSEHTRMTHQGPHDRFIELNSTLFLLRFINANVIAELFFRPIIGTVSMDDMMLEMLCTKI
DAX1 inh-2 = inhibitors of DAX1 repression of SF-1 activated StAR promoter | HEK293T StAR-luciferase reporter, SF-1/DAX-1 repression relief | inhibition, % at 6.8 µM | hit rate 1.1% among 370,000 | AID 652010;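 active = inhibition above the mean over all tested compounds plus 3 SD, cut at about 3.6% in these data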;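 also: 0% = DAX-1 cells with DMSO and 100% = cells lacking DAX-1 with DMSO; higher inhibition means more luminescence from relief of DAX-1 repression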
hcDAF12 agonist = activators of H. contortus DAF-12 nuclear receptor; hit rate 1.4% among 370,000; AID 652067; activation, % at 6.8 µM; HEK293 hcDAF-12 lit1-tk-luc reporter, luminescence; 0% DMSO, 100% Δ7-dafachronic acid;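 active = activation above the mean of all tested compounds plus 3 SD, cut at about 5.5% in these data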;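 also: 100% = response to 3 µM Δ7-dafachronic acid high control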
hgDAF-12 ag = agonists of H. glycines DAF-12 nuclear receptor | HEK293 GAL4-hgDAF12 UAS-luciferase reporter, agonist luminescence; normalized to butyrate control | activation, % at 6.8 µM | hit rate 1.8% among 370,000 | AID 687014;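 active = activation above a cutoff set at the mean of all screened compounds plus 3 SD, cut at about 10% in these data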;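 also: 0% = DMSO wells and 100% = sodium butyrate wells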
ssDAF-12 act = S. stercoralis DAF-12 activation, primary screen. HEK293 ssDAF-12/GRIP1 lit1-tk-luc reporter, luminescence; % of 3 µM dafachronic acid response. activation, % at 6.8 µM. hit rate 1% among 370,000. AID 652126;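 active = activation above the mean over all tested compounds plus 3 SD, cut at about 0.9% in these data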;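 also: 0% = DMSO-only wells and 100% = 3 µM delta7-dafachronic acid wells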
LXR ag = counter-screen for hcDAF-12 agonists: agonists of human LXR-beta; shares compounds with hcDAF12 agonist; HEK293 Gal4-LXR tk-luc reporter, luminescence, 24 h; normalized: DMSO 0%, positive control 100%; activation, % at 6.8 µM; 3,400 tested, under 10 active; AID 743027;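 active = mean percent activation of the reporter above a cutoff set as the average over tested compounds plus their standard deviation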
hcDAF12 ag = confirmation of H. contortus DAF-12 agonists. shares compounds with hcDAF12 agonist. HEK293 hcDAF-12 lit1-tk-luc reporter, luminescence; % of Δ7-dafachronic acid response. activation, % at 6.8 µM. hit rate 61% among 3,400;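 active = mean activation across triplicate tests above the threshold derived from the earlier primary screen, cut at about 5.5% in these data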;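 also: 0% = DMSO only wells and 100% = 3 µM Δ7-dafachronic acid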
Active calls of the source: *; nt = no result shown.

SMILES	DAX1 inh-1	DAX1 inh-2	hcDAF12 agonist	hgDAF-12 ag	ssDAF-12 act	LXR ag	hcDAF12 ag
COc1ccc(NC(C)C(=O)Nc2cc(C(F)(F)F)ccc2N2CCOCC2)c(OC)c1 (stereo not given)	-1.6	1.4	14.1*	-1.2	-1.8	0.1	-0.8
COC(=O)c1scc(C)c1NC(=O)Cc1ccccc1	0.3	-0.6	-0.8	1.5	-1.1	nt	nt
Cc1ccc2oc(/N=C(\N)NC(=O)C3CC3)nc2c1	-5.8	-0.3	6.6*	9.9	0.4	1.6	7.0*
CCOc1cccc(NC(=O)/C(C#N)=C\c2cn(CC(=O)O)c3ccccc23)c1	-1.0	0.0	6.7*	-1.2	0.1	-0.2	3.6
Cc1ccc(S(=O)(=O)CCC(=O)OCC(=O)c2c[nH]c3ccccc23)cc1	-0.5	-0.7	9.4*	5.3	0.4	0.0	5.8*
CC1=C(C(=O)OC2CCCC2)C(c2coc3ccccc3c2=O)C2=C(CCCC2=O)N1 (stereo not given)	-0.4	-0.9	2.1	-0.3	0.2	nt	nt
CC1(c2ccc(F)cc2)OC(=O)c2c1ccc1ccccc21 (stereo not given)	1.1	-2.1	-0.5	3.2	-0.4	nt	nt
CCOC(=O)C1=CCN(S(=O)(=O)c2ccc(F)cc2)C1c1ccccc1 (stereo not given)	nt	0.1	7.7*	-1.2	-1.6	-0.1	0.9
CCOc1ccc(N=C(C)C2=C(O)c3ccccc3C2=O)cc1	2.7	1.1	2.1	9.9	-0.2	nt	nt
Cc1ccc2c(c1)sc(=NC(=O)C1CC1)n2C	3.0	2.5	8.7*	13.0*	1.7*	0.9	14.1*
N#C/C(=C\c1c[nH]c2ccccc12)C(=O)NC1CCCC1	0.3	0.2	0.2	0.7	-1.1	nt	nt
O=C(c1ccco1)c1coc2c1cc(O)c1ccccc12	0.7	0.4	7.9*	5.8	1.0*	0.1	6.1*
O=C(N/N=C/c1cc([N+](=O)[O-])ccc1O)NC12CC3CC(CC(C3)C1)C2	-0.7	-1.9	-4.5	-7.5	-2.7	nt	nt
Fc1ccc(CNC2CCN(Cc3ccccc3)CC2)cc1	2.3	0.7	-1.1	3.8	-0.2	nt	nt
COc1ccc(Cc2c(-c3ccc(C)cc3)nc3cc(C)c(Br)c(C)n23)c(C)c1	nt	3.4	11.1*	10.8*	2.1*	-0.1	6.1*
N/C(=N\OC(=O)c1ccc(Cl)cc1Cl)c1ccncc1	-0.7	0.8	1.1	6.8	-0.8	nt	nt
C=C(C)/C=C1/C(Cc2ccccc2)N(CC2CC2)C(=N)N1C(=O)OCc1ccccc1 (stereo not given)	nt	-1.3	-2.1	2.4	-1.5	nt	nt
Cn1ncc(Cl)c1C(=O)NCc1ccc2c(c1)OCO2	-0.9	-6.6	-1.8	-1.2	-1.0	nt	nt
COc1cc2c(c(Br)c1N)-c1cc(Br)c(N)cc1C2=O	-0.7	2.8	6.9*	5.1	-0.8	-0.1	8.8*
CCCCCCCSc1nnc(-c2ccccc2N)c(=O)[nH]1	1.4	0.6	0.2	-1.2	-0.7	nt	nt
O=C(Nc1cccc(-c2ccc(N3CCOCC3)nn2)c1)c1ccc(Cl)cc1	0.2	2.6	-0.2	4.4	-1.1	nt	nt
Cc1sc2c(c1C)CN(CCN1CCOCC1)CN2C(=O)c1ccccc1	2.3	0.7	9.6*	9.0	0.8	0.3	6.0*
COc1ccc(NC(=O)Nc2nnc(-c3ccco3)s2)cc1	2.6	1.8	8.3*	11.7*	1.2*	0.9	9.0*
O/C(=C\c1ccc2ccccc2n1)c1ccncc1	2.3	3.6	8.6*	11.8*	1.2*	1.4	11.9*
COc1cccc(-c2nc(N3CCN(C)CC3)c3ccccc3n2)c1O	0.9	-0.3	7.8*	8.0	-0.4	0.0	5.3
COc1ccccc1-c1nnc(SCC(=O)N2CCOCC2)o1	1.9	2.6	10.2*	9.3	1.1*	0.3	11.1*
O=c1[nH]c2cc3c(cc2cc1CN(Cc1ccccc1)Cc1nnnn1Cc1ccco1)OCCO3	-1.2	1.4	8.3*	4.6	0.2	-0.5	-1.3
C#CCNC(=O)C[C@H]1C[C@@]2(C(=O)OC)C(=C[C@H](C(C)(C)C)O[C@@H]2C)N(Cc2ccco2)C1=O	nt	0.1	-0.1	-1.5	-0.9	nt	nt
CCCn1nnc2c(=O)oc3ccccc3c21	0.3	0.3	2.0	4.2	0.1	nt	nt

Screening data: PubChem, The Scripps Research Institute Molecular Screening Center
